Screening data as filed in PubChem BioAssay.
Compounds with a hit are over-represented: about 21% of the library has one in this group of screens.
Pf growth 48h: P. falciparum growth inhibition at 48 hours (one generation) | P. falciparum luciferase growth in erythrocytes, 48 h | Potency, µM (highest dose often 28.7 µM), for the others: at the top dose activity change, negative = inhibition, actives largely listed as inhibitors | 310,000 tested, 5.9% active | AID 504832; further: potency means the concentration at half of the fitted maximal effect; on the % scale 0 is the no-effect control and ±100 the full control effect
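Here the parasites carry a stable luciferase gene and grow inside erythrocytes in Albumax-based RPMI medium with compound for one erythrocytic cycle. Activity is scored as loss of luminescent signal.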
FBPA Giardia inh: blocks Giardia fructose-bisphosphate aldolase activity. A8B2U2. purified Giardia FBPA. Potency, µM (highest dose often 59.6 µM), for the others: at the top dose activity, negative = inhibition, actives largely listed as inhibitors. 290,000 tested, 0.71% active. AID 2451; further: potency means the concentration at half of the fitted maximal effect; on the % scale 0 is the no-effect control and ±100 the full control effect; nearly all actives have a fitted effect of over 55% in size
Target sequence (A8B2U2 whole entry, looked up): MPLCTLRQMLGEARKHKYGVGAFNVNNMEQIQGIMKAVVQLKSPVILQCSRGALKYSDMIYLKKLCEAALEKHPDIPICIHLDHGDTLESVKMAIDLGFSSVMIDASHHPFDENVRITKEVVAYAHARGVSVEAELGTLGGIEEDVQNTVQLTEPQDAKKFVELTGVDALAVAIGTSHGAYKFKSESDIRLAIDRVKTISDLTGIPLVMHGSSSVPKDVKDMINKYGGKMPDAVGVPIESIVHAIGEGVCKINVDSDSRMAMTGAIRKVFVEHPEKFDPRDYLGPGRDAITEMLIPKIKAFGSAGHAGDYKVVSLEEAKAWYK
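Giardia FBPA (40 nM reagent) was preincubated 10 min at RT with compound (up to 57.5 uM final), then substrate plus GAPDH/TPI/NAD/arsenate coupling system with diaphorase/resazurin was added; resorufin fluorescence (525/598 nm) was read after 20 min.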
Pf growth 96h: P. falciparum growth inhibition at 96 hours | P. falciparum luciferase reporter growth, 96 h | Potency, µM (titrated, usually from 28.7 µM), for the others: at the top dose activity change, negative = inhibition, hits mostly inhibitors | 320,000 tested, 6.9% active | AID 504834; further: potency means the concentration at half of the fitted maximal effect; on the % scale 0 is the no-effect control and ±100 the full control effect
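P. falciparum expressing integrated firefly luciferase grown in erythrocytes (2% hematocrit, 0.05% parasitemia final) with compounds for 96 hours at 37 C, 5% CO2. Growth inhibition read as loss of luminescence after adding luciferase detection reagent.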
Shiga inhibitor: blocks Shiga toxin action in Vero cells; Vero cells, Shiga toxin protein synthesis inhibition reporter; AID 2315; inhibition, % at 38.7 µM; 290,000 tested, 9.2% active; in the data active means inhibition mostly above about 28%, no sharp cut-off; inactive means mostly below about 43%; further: 0% is about no effect
NS1 function inh: inhibitors of influenza NS1 protein function; Potency, µM (series often up to 46.1 µM), for inactives: at the highest dose activity, positive = more growth; 270,000 tested, 0.4% active; calls by dose curve; further: potency means the concentration at half of the fitted maximal effect; actives are rising curves; nearly all actives have a fitted effect of over 50% in size
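S. cerevisiae expressing influenza A NS1, grown in glucose, washed, then diluted 1:100 into pH 6.0 -URA galactose medium with 23 nl compound. Growth recovery read as OD600; NS1-free strain serves as control.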
CHX counter: counter-screen hit for Shiga toxin inhibitors, cycloheximide | cell reporter, cycloheximide protein synthesis inhibition counterscreen | max response, % | 300,000 tested, 12% active | AID 2314; in the data active means max response mostly above about 13%, no sharp cut-off; inactive means mostly below about 14%; further: read at 38.3 µM for the half of the compounds with a filed dose; 0% is about no effect
* hit, by the source's call. Unless noted, the call rests on the fitted dose curve; in most records, active means well fitted curve in the direction sought with a large enough effect; inconclusive means small, poorly fitted or top-dose-only effect, or another doubt; inactive means no such curve, though single readings can be large; an effect the other way counts as inactive or inconclusive.

O=C(Nc1ccc(N2CCN(C(=O)c3cccs3)CC2)cc1)c1ccccc1F was read as Pf growth 48h inconclusive, FBPA Giardia inh 9%, Pf growth 96h 57%, Shiga inhibitor 27, NS1 function inh -1% and CHX counter 7.
Screening O=C(O)CC(=O)Nc1ccccc1 returned FBPA Giardia inh 7%, Pf growth 96h 2%, Shiga inhibitor -10, NS1 function inh 7% and CHX counter 2.
CCCCCCCNC(=O)C1(CC2CC(c3ccc(Cl)cc3)=NO2)CCN(C(=O)c2cc(OCC)c(OCC)c(OCC)c2)CC1 (centres undefined) was read as Pf growth 48h 1.2µM*, FBPA Giardia inh 4%, Pf growth 96h 0.33µM*, Shiga inhibitor -6, NS1 function inh inconclusive and CHX counter -3.
COc1cc(S(=O)(=O)N2CCN(c3ccccn3)CC2)ccc1Br was read as Pf growth 48h 7%, FBPA Giardia inh 18%, Pf growth 96h 217%, Shiga inhibitor 3, NS1 function inh -35% and CHX counter 2.
`COc1ccc(Cl)cc1Nc1nc(N)c2ccccc2n1` gave Pf growth 48h 9.3µM*, FBPA Giardia inh inconclusive, Pf growth 96h inconclusive, NS1 function inh -67% and CHX counter 25*.
For C#CCOCCOCCOCCNc1nc(N2CCN(C(=O)[C@H](C)n3cc(CCCN=C(N)N)nn3)CC2)nc(N2CCN(C(=O)[C@H](CCCCN)n3cc(CCCC)nn3)CC2)n1 the results were Pf growth 48h inconclusive, FBPA Giardia inh 21%, Pf growth 96h 12µM*, Shiga inhibitor -23, NS1 function inh -13% and CHX counter -3.
C=CCn1c(NCc2ccccc2OC)nc2ccccc21 was read as Pf growth 48h 61%, FBPA Giardia inh 11%, Pf growth 96h inconclusive, Shiga inhibitor 32, NS1 function inh -8% and CHX counter 18*.
O=C(c1cccc(Cl)c1)N(Cc1ccco1)C1CCS(=O)(=O)C1 (centres undefined) was read as Pf growth 48h 9%, FBPA Giardia inh 9%, Pf growth 96h 35%, Shiga inhibitor 5, NS1 function inh -11% and CHX counter -4.
CS(=O)(=O)Nc1ccc(C(=O)NCCSCc2ccccc2)cc1 was read as Pf growth 48h inconclusive, FBPA Giardia inh -1%, Pf growth 96h 13µM*, Shiga inhibitor -8, NS1 function inh 6% and CHX counter -1.
Screening Cc1cc(C)n(C(=O)CNC(=O)c2cccc(F)c2)n1 returned Pf growth 48h 10%, FBPA Giardia inh 5%, Pf growth 96h 29%, Shiga inhibitor 3, NS1 function inh -4% and CHX counter -3.
`CN1Cc2c(ccc3c2OCO3)C2C(O)Cc3cc4c(cc3C21)OCO4` (centres undefined) gave FBPA Giardia inh 7%.
Screening COc1cc(C(=O)OCC(=O)Nc2cc(S(=O)(=O)N3CCOCC3)ccc2C)ccc1OCC(C)C returned Pf growth 48h inconclusive and Pf growth 96h -5%.
`Cc1ccc(/C=N/NC(=O)c2ccc3c(c2)OCCO3)s1` gave Pf growth 48h 203%, FBPA Giardia inh -14%, Pf growth 96h 56%, Shiga inhibitor 55*, NS1 function inh -31% and CHX counter 38*.
Screening CCS(=O)(=O)n1nc(-c2ccccc2)nc1N returned Pf growth 48h 4%, FBPA Giardia inh 7%, Pf growth 96h -16%, Shiga inhibitor -2, NS1 function inh 3% and CHX counter -2.
`COc1cc(NC(=O)C/C(C)=N/NC(=O)C(=O)NCCO)c(OC)cc1Cl` gave Pf growth 48h -4%, FBPA Giardia inh -12%, Pf growth 96h 24%, Shiga inhibitor 23, NS1 function inh -3% and CHX counter -2.
For Cc1ccc(NC(=O)NN2CCOCC2)cc1 the results were Pf growth 48h 46%, FBPA Giardia inh 0%, Pf growth 96h inconclusive, Shiga inhibitor 29, NS1 function inh 3% and CHX counter 16*.
CC1(C(=O)O)Cc2ccccc2C(=O)O1 (centres undefined) was read as FBPA Giardia inh -19%, Pf growth 96h -18%, Shiga inhibitor 5, NS1 function inh 18% and CHX counter 16.
For COc1cnc(-c2ccccn2)nc1Oc1cccc(C(F)(F)F)c1 the results were Pf growth 48h 2.3µM*, FBPA Giardia inh 28%, Pf growth 96h 1.7µM*, Shiga inhibitor -6, NS1 function inh -5% and CHX counter 13.
`COc1ccc(C(=O)NCCc2ccccc2)cc1OC` gave Pf growth 48h 74%, FBPA Giardia inh -1%, Pf growth 96h 0%, Shiga inhibitor 44*, NS1 function inh 1% and CHX counter 28*.
Screening N#C/C(=N\Nc1cccc2ccccc12)c1nnc2n1CCCCC2 returned Pf growth 48h 34%, FBPA Giardia inh -29%, Pf growth 96h 29%, Shiga inhibitor 3, NS1 function inh -6% and CHX counter 14*.
`Cc1ccc(NC(=O)CCC(=O)NNC(=O)COc2ccccc2)c(C)c1` gave Pf growth 48h -7%, FBPA Giardia inh -5%, Pf growth 96h -4%, Shiga inhibitor -13, NS1 function inh 0% and CHX counter -1.
`Cc1cc(CC(C)C)n(-c2nc3ccccc3c(=O)n2OCC(=O)N(C)C)n1` gave Pf growth 48h -9%, FBPA Giardia inh 6%, Pf growth 96h 0%, Shiga inhibitor 9, NS1 function inh -53% and CHX counter 8.
Screening O=C(NNC(=O)c1ccc(S(=O)(=O)N2CCCCC2)cc1)c1ccc(F)cc1 returned Pf growth 48h 8%, FBPA Giardia inh 7%, Pf growth 96h -4%, Shiga inhibitor -6, NS1 function inh 5% and CHX counter -8.
Screening Cc1c(O)c(CN2CCCCC2)cc2c3c(c(=O)oc12)CCC3 returned Pf growth 48h 10µM*, FBPA Giardia inh 3%, Pf growth 96h 9.3µM*, Shiga inhibitor 2, NS1 function inh 8% and CHX counter 2.
For COC(=O)CC(c1ccc(F)cc1)n1c(C)ccc1C (centres undefined) the results were Pf growth 48h inconclusive, FBPA Giardia inh 1%, Pf growth 96h 13µM*, Shiga inhibitor -1, NS1 function inh 1% and CHX counter 9.
For O=C(c1cc2sccc2n1Cc1ccccc1)N1CCCc2ccccc21 the results were Pf growth 48h inconclusive, FBPA Giardia inh -12%, Shiga inhibitor 135*, NS1 function inh 15% and CHX counter 41*.
Screening COc1ccc(N2CCN(Cc3nc4c(c(=O)n(C)c(=O)n4C)n3CC(C)=O)CC2)cc1 returned Pf growth 48h -4%, FBPA Giardia inh 1%, Pf growth 96h 33%, Shiga inhibitor 6, NS1 function inh 18% and CHX counter 1.
C#CCOCCOCCOCCNc1nc(N2CCN(C(=O)[C@H]([C@@H](C)O)n3cc(CCCCN)nn3)CC2)nc(N2CCN(C(=O)[C@H](CCCCN)n3cc(CCCC)nn3)CC2)n1 was read as Pf growth 48h inconclusive and Pf growth 96h 57%.
Cc1cccc(OCc2nc(C#N)c(N3CCCC3)o2)c1 was read as Pf growth 48h 12%, FBPA Giardia inh -2%, Pf growth 96h inconclusive, Shiga inhibitor -2, NS1 function inh -5% and CHX counter 2.
Screening Cc1ccc(C)c(OCC(=O)Nc2ccc(S(=O)(=O)Nc3ncccn3)cc2)c1 returned Pf growth 48h inconclusive, FBPA Giardia inh 6%, Pf growth 96h 52%, Shiga inhibitor -5, NS1 function inh 12% and CHX counter -5.
